Measured values: publication PMC11006913

Columns and labels:
Test in all cases: PBM; 200 nM protein, PBS
Conditions in all cases: dsDNA, one strand shown
VENTX = molecular target: T1, VENTX (Homo sapiens, UniProt O95231 78-163, R121Q)
T1 sequence: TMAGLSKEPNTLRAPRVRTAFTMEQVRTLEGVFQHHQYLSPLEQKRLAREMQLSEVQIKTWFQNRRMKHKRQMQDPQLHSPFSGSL

HOXA4 [1] = molecular target: HOXA4 (Homo sapiens, UniProt Q00056 201-287, W262R)
HOXA7 [2] = molecular target: HOXA7 (Homo sapiens, UniProt P31268 116-202)
ALX4 [3] = molecular target: ALX4 (Homo sapiens, UniProt Q9H161 200-286)
PRRX1 [4] = molecular target: PRRX1 (Homo sapiens, UniProt P54821 80-166, F113S)
HOXB6 [5] = molecular target: HOXB6 (Homo sapiens, UniProt P17509 132-218, K202E)
ALX4 [6] = molecular target: ALX4 (Homo sapiens, UniProt Q9H161 200-286, Q225E)
HOXA2 = HOXA2 (Homo sapiens, UniProt O43364 129-215, R185T)
ALX1 [7] = molecular target: ALX1 (Homo sapiens, UniProt Q15699 118-204, L144V)
ALX1 [8] = molecular target: ALX1 (Homo sapiens, UniProt Q15699 118-204, L144R)
HOXA4 [9] = molecular target: HOXA4 (Homo sapiens, UniProt Q00056 201-287)
MSX2 = MSX2 (Homo sapiens, UniProt P35548 130-214)
VAX1 [10] = molecular target: VAX1 (Homo sapiens, UniProt Q5SQQ9 86-172, T142I)
HOXA7 [11] = molecular target: HOXA7 (Homo sapiens, UniProt P31268 116-202, W177C)
ALX1 [12] = molecular target: ALX1 (Homo sapiens, UniProt Q15699 118-204)
HOXA4 [13] = molecular target: HOXA4 (Homo sapiens, UniProt Q00056 201-287, W262F)
PRRX1 [14] = molecular target: PRRX1 (Homo sapiens, UniProt P54821 80-166)
VAX1 [15] = molecular target: VAX1 (Homo sapiens, UniProt Q5SQQ9 86-172, K157R)
HOXB6 [16] = molecular target: HOXB6 (Homo sapiens, UniProt P17509 132-218)
HOXB6 (Homo sapiens, UniProt P17509 132-218), sequence (P17509 132-218): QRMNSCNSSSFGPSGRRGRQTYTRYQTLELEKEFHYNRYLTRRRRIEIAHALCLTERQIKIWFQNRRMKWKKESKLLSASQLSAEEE

ALX4 (Homo sapiens, UniProt Q9H161 200-286), sequence (Q9H161 200-286): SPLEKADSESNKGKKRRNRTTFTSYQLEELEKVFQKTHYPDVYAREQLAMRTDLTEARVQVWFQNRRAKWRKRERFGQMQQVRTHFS
ALX1 (Homo sapiens, UniProt Q15699 118-204, L144R), sequence (Q15699 118-204 L144R): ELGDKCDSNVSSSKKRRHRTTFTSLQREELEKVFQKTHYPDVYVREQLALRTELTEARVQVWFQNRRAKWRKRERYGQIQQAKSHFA
HOXA4 (Homo sapiens, UniProt Q00056 201-287, W262F), sequence (Q00056 201-287 W262F): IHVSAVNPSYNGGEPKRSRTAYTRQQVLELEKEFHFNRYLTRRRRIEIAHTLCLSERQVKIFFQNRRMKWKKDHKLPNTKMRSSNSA
VAX1 (Homo sapiens, UniProt Q5SQQ9 86-172, T142I), sequence (Q5SQQ9 86-172 T142I): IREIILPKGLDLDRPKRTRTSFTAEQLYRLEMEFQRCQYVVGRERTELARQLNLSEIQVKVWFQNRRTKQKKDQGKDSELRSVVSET
HOXA2, sequence (O43364 129-215 R185T): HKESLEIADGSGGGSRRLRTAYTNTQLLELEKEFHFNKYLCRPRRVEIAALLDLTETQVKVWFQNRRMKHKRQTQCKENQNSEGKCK
PRRX1 (Homo sapiens, UniProt P54821 80-166, F113S), sequence (P54821 80-166 F113S): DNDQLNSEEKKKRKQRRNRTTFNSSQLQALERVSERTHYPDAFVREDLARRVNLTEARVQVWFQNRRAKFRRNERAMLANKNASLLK
ALX1 (Homo sapiens, UniProt Q15699 118-204), sequence (Q15699 118-204): as the sequence (Q15699 118-204 L144R) above, with R27L counted along it
ALX4 (Homo sapiens, UniProt Q9H161 200-286, Q225E), sequence (Q9H161 200-286 Q225E): as the sequence (Q9H161 200-286) above, with Q26E counted along it
HOXA4 (Homo sapiens, UniProt Q00056 201-287, W262R), sequence (Q00056 201-287 W262R): as the sequence (Q00056 201-287 W262F) above, with F62R counted along it
VAX1 (Homo sapiens, UniProt Q5SQQ9 86-172, K157R), sequence (Q5SQQ9 86-172 K157R): as the sequence (Q5SQQ9 86-172 T142I) above, with I57T, K72R counted along it
HOXA4 (Homo sapiens, UniProt Q00056 201-287), sequence (Q00056 201-287): as the sequence (Q00056 201-287 W262F) above, with F62W counted along it
ALX1 (Homo sapiens, UniProt Q15699 118-204, L144V), sequence (Q15699 118-204 L144V): as the sequence (Q15699 118-204 L144R) above, with R27V counted along it
HOXA7 (Homo sapiens, UniProt P31268 116-202, W177C), sequence (P31268 116-202 W177C): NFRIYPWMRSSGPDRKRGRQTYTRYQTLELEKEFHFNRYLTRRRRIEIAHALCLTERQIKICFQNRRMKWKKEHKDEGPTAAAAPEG
MSX2, sequence (P35548 130-214): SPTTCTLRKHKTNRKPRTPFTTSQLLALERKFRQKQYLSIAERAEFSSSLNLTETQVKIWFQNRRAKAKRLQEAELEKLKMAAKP
PRRX1 (Homo sapiens, UniProt P54821 80-166), sequence (P54821 80-166): as the sequence (P54821 80-166 F113S) above, with S34F counted along it
HOXA7 (Homo sapiens, UniProt P31268 116-202), sequence (P31268 116-202): as the sequence (P31268 116-202 W177C) above, with C62W counted along it
HOXB6 (Homo sapiens, UniProt P17509 132-218, K202E), sequence (P17509 132-218 K202E): as the sequence (P17509 132-218) above, with K71E counted along it

Row | Sequence | binding signal (VENTX) | binding signal (HOXA4 [1]) | binding signal (HOXA7 [2]) | binding signal (ALX4 [3]) | binding signal (PRRX1 [4]) | binding signal (HOXB6 [5]) | binding signal (ALX4 [6]) | binding signal (HOXA2) | binding signal (ALX1 [7]) | binding signal (ALX1 [8]) | binding signal (HOXA4 [9]) | binding signal (MSX2) | binding signal (VAX1 [10]) | binding signal (HOXA7 [11]) | binding signal (ALX1 [12]) | binding signal (HOXA4 [13]) | binding signal (PRRX1 [14]) | binding signal (VAX1 [15]) | binding signal (HOXB6 [16])
1 | ATAATTAC | 12.1 upbm affinity estimate (log intensity, higher = more binding, comparable within an allelic series) | 10.9 upbm affinity estimate (log intensity, higher = more binding, comparable within an allelic series) | 12.2 upbm affinity estimate (log intensity, higher = more binding, comparable within an allelic series) | 14 upbm affinity estimate (log intensity, higher = more binding, comparable within an allelic series) | 11.6 upbm affinity estimate (log intensity, higher = more binding, comparable within an allelic series) | 10.2 upbm affinity estimate (log intensity, higher = more binding, comparable within an allelic series) | 13.4 upbm affinity estimate (log intensity, higher = more binding, comparable within an allelic series) | 13.7 upbm affinity estimate (log intensity, higher = more binding, comparable within an allelic series) | 11.8 upbm affinity estimate (log intensity, higher = more binding, comparable within an allelic series) | 11.5 upbm affinity estimate (log intensity, higher = more binding, comparable within an allelic series) | 14.2 upbm affinity estimate (log intensity, higher = more binding, comparable within an allelic series) | 14 upbm affinity estimate (log intensity, higher = more binding, comparable within an allelic series) | 13.4 upbm affinity estimate (log intensity, higher = more binding, comparable within an allelic series) | 9.02 upbm affinity estimate (log intensity, higher = more binding, comparable within an allelic series) | 12.5 upbm affinity estimate (log intensity, higher = more binding, comparable within an allelic series) | 12.2 upbm affinity estimate (log intensity, higher = more binding, comparable within an allelic series) | 13.5 upbm affinity estimate (log intensity, higher = more binding, comparable within an allelic series) | 13.5 upbm affinity estimate (log intensity, higher = more binding, comparable within an allelic series) | 12.6 upbm affinity estimate (log intensity, higher = more binding, comparable within an allelic series)
2 | AATTAATG | 12 upbm affinity estimate (log intensity, higher = more binding, comparable within an allelic series) | 10.6 upbm affinity estimate (log intensity, higher = more binding, comparable within an allelic series) | 11.9 upbm affinity estimate (log intensity, higher = more binding, comparable within an allelic series) | 14 upbm affinity estimate (log intensity, higher = more binding, comparable within an allelic series) | 11.3 upbm affinity estimate (log intensity, higher = more binding, comparable within an allelic series) | 10.1 upbm affinity estimate (log intensity, higher = more binding, comparable within an allelic series) | 13.4 upbm affinity estimate (log intensity, higher = more binding, comparable within an allelic series) | 13 upbm affinity estimate (log intensity, higher = more binding, comparable within an allelic series) | 11.9 upbm affinity estimate (log intensity, higher = more binding, comparable within an allelic series) | 11.5 upbm affinity estimate (log intensity, higher = more binding, comparable within an allelic series) | 14.1 upbm affinity estimate (log intensity, higher = more binding, comparable within an allelic series) | 13.5 upbm affinity estimate (log intensity, higher = more binding, comparable within an allelic series) | 12.9 upbm affinity estimate (log intensity, higher = more binding, comparable within an allelic series) | 8.87 upbm affinity estimate (log intensity, higher = more binding, comparable within an allelic series) | 12.5 upbm affinity estimate (log intensity, higher = more binding, comparable within an allelic series) | 11.9 upbm affinity estimate (log intensity, higher = more binding, comparable within an allelic series) | 13.4 upbm affinity estimate (log intensity, higher = more binding, comparable within an allelic series) | 12.8 upbm affinity estimate (log intensity, higher = more binding, comparable within an allelic series) | 12.2 upbm affinity estimate (log intensity, higher = more binding, comparable within an allelic series)
3 | ATAATTAA | 12.1 upbm affinity estimate (log intensity, higher = more binding, comparable within an allelic series) | 10.9 upbm affinity estimate (log intensity, higher = more binding, comparable within an allelic series) | 12.1 upbm affinity estimate (log intensity, higher = more binding, comparable within an allelic series) | 14.5 upbm affinity estimate (log intensity, higher = more binding, comparable within an allelic series) | 12 upbm affinity estimate (log intensity, higher = more binding, comparable within an allelic series) | 10.3 upbm affinity estimate (log intensity, higher = more binding, comparable within an allelic series) | 14.2 upbm affinity estimate (log intensity, higher = more binding, comparable within an allelic series) | 13.6 upbm affinity estimate (log intensity, higher = more binding, comparable within an allelic series) | 12.3 upbm affinity estimate (log intensity, higher = more binding, comparable within an allelic series) | 11.9 upbm affinity estimate (log intensity, higher = more binding, comparable within an allelic series) | 14.3 upbm affinity estimate (log intensity, higher = more binding, comparable within an allelic series) | 13.9 upbm affinity estimate (log intensity, higher = more binding, comparable within an allelic series) | 13.7 upbm affinity estimate (log intensity, higher = more binding, comparable within an allelic series) | 8.99 upbm affinity estimate (log intensity, higher = more binding, comparable within an allelic series) | 12.8 upbm affinity estimate (log intensity, higher = more binding, comparable within an allelic series) | 12.6 upbm affinity estimate (log intensity, higher = more binding, comparable within an allelic series) | 13.7 upbm affinity estimate (log intensity, higher = more binding, comparable within an allelic series) | 13.5 upbm affinity estimate (log intensity, higher = more binding, comparable within an allelic series) | 12.4 upbm affinity estimate (log intensity, higher = more binding, comparable within an allelic series)
4 | AGTAATTA | 12.5 upbm affinity estimate (log intensity, higher = more binding, comparable within an allelic series) | 10.9 upbm affinity estimate (log intensity, higher = more binding, comparable within an allelic series) | 12.3 upbm affinity estimate (log intensity, higher = more binding, comparable within an allelic series) | 14.3 upbm affinity estimate (log intensity, higher = more binding, comparable within an allelic series) | 11.7 upbm affinity estimate (log intensity, higher = more binding, comparable within an allelic series) | 10.3 upbm affinity estimate (log intensity, higher = more binding, comparable within an allelic series) | 13.8 upbm affinity estimate (log intensity, higher = more binding, comparable within an allelic series) | 13.9 upbm affinity estimate (log intensity, higher = more binding, comparable within an allelic series) | 12.2 upbm affinity estimate (log intensity, higher = more binding, comparable within an allelic series) | 11.8 upbm affinity estimate (log intensity, higher = more binding, comparable within an allelic series) | 14.3 upbm affinity estimate (log intensity, higher = more binding, comparable within an allelic series) | 14.2 upbm affinity estimate (log intensity, higher = more binding, comparable within an allelic series) | 13.9 upbm affinity estimate (log intensity, higher = more binding, comparable within an allelic series) | 8.88 upbm affinity estimate (log intensity, higher = more binding, comparable within an allelic series) | 12.7 upbm affinity estimate (log intensity, higher = more binding, comparable within an allelic series) | 12.6 upbm affinity estimate (log intensity, higher = more binding, comparable within an allelic series) | 13.6 upbm affinity estimate (log intensity, higher = more binding, comparable within an allelic series) | 13.9 upbm affinity estimate (log intensity, higher = more binding, comparable within an allelic series) | 12.7 upbm affinity estimate (log intensity, higher = more binding, comparable within an allelic series)
